Compound activity as filed in PubChem.
TCR activator = activates T cell receptor signaling. primary human leukocytes, anti-CD3, IL-2 HTRF, 48 h. Potency, µM (highest dose often 9.22 µM), for the others: top-dose activation of IL-2 secretion, hits mostly activators. 330,000 tested, under 10 active; also: % of control where 0% means no effect
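Primary human leukocytes incubated 48 hr with anti-CD3 beads plus compound, without co-stimulation. Secreted IL-2 measured by HTRF (europium cryptate/d2 anti-IL-2 pair, 320 nm excitation, 665 nm emission).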
B2AR arrestin = recruits beta-arrestin to the human beta2-adrenergic receptor | P07550 | AID 492947 | Potency, µM (titrated, usually from 46.1 µM), inactives show top-dose activation, actives largely listed as activators | 330,000 compounds, 0.02% hits | beta-arrestin recruitment to beta2AR, cell-based reporter;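 also: potency is read from the fitted curve at half-maximal effect; 0% = DMSO controls and full agonism = EC100 isoproterenol or metaproterenol; nearly all actives have a fitted effect of over 65% in size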
Target sequence (P07550 whole entry, looked up): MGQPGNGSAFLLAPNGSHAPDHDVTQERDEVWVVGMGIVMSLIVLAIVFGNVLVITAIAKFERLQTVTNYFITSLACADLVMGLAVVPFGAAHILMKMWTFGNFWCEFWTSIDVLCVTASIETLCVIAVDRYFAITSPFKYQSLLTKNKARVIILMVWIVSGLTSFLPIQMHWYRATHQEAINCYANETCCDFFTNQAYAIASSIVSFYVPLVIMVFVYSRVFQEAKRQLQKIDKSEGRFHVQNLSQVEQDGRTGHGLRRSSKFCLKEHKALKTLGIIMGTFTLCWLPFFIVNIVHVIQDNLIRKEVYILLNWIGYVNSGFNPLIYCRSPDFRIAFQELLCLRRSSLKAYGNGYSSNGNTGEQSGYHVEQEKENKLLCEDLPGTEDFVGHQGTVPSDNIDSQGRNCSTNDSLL
CCT modulator = modulators of cytosolic chaperonin (CCT/TRiC) activity. purified chaperonin ATPase assay, HTRF ADP detection, 30 min. activity change, % (no concentration beside the values), hits read low. 360,000 compounds, 0.3% hits. AID 651819; in the data active = activity change below about -30%; also: % is scaled to controls: 0 for no effect and ±100 for the full control effect
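ATPase activity: ADP formed was measured by HTRF Transcreener (665/615 nm ratio) after 30 min at 37 deg C with 10 uM ATP. Compounds screened at one 76 uM concentration against 40 or 20 nM TRiC in Tris pH 7.4/KCl/MgCl2/DTT buffer.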
TSHR antag = human thyrotropin receptor antagonism; 330,000 compounds, 0.2% hits; TSHR-expressing cells, TSH-stimulated cAMP HTRF, 2 h; active compounds read low; P16473; activity change, negative = inhibition, % at 11.5 µM;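 active = activity change below a set negative limit, meaning inhibition stronger than a set level, cut at about -70% in these data; inconclusive = activity change between two set negative limits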; also: % is scaled to controls: 0 for no effect and ±100 for the full control effect
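Antagonism was scored as loss of TSH-driven cAMP in TSHR cells, stimulated with 4nM TSH (EC80) for 2 hours at 37 deg C and detected by homogeneous HTRF competition immunoassay.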
Mm-Cpn inhibitor = inhibitors of Methanococcus maripaludis chaperonin TRiC (MmCpn). Potency, µM (series often up to 76.9 µM), inactives show top-dose activity, negative = inhibition, most hits filed as inhibitors. purified Mm-Cpn ATPase, ADP Transcreener TR-FRET. AID 504842. 330,000 compounds, 0.031% hits; also: potency is read from the fitted curve at half-maximal effect; % is scaled to controls: 0 for no effect and ±100 for the full control effect; nearly all actives have a fitted effect of over 80% in size
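Eu-cryptate anti-ADP/ADP-d2 competition gives a ratio inversely related to ADP. Enzyme at 25 nM was pre-exposed to compound for 10 min, then given 10 uM ATP for 30 min, 37°C throughout.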
Numbers without * were called inactive; ? = inconclusive; . = no result shown; ! = repeats disagree; [ ] = remark or other dose. Sampled rows, rich in hits. Any-hit rate of the full collection: about 0.5%. Unless noted, calls follow the shape of the dose curve; as a rule, active = well fitted curve in the direction sought with a large enough effect; inconclusive = small, poorly fitted or top-dose-only effect, or another doubt; inactive = no such curve, though single readings can be large; an effect the other way counts as inactive or inconclusive.

SMILES	TCR activator	B2AR arrestin	CCT modulator	TSHR antag	Mm-Cpn inhibitor
OC1(c2ccc(F)cc2)CC2CCC(C1)N2Cc1nnnn1C1CCCCC1 (centres undefined)	-47%	0%	-26	-19	-6%
COC(=O)C1=C(c2ccc(-c3ccccc3)c(F)c2)C[C@@H]2CC[C@H]1N2C(=O)NC1CC1	-4%	0%	-3	-41	0%
COC(=O)C1=C(c2ccc(OCc3ccccc3)cc2)C[C@@H]2CC[C@H]1N2C(=O)NCc1ccccc1OC	.	.	-4	.	.
CC/C(=C\C=C\[C@@H]1C=C[C@@H]2CCC[C@H]2[C@@H]1C(=O)c1ccc[nH]1)[C@@H]1O[C@@H]([C@@H](C)C(=O)O)CC[C@@H]1C	6%[46.1 µM]	0%	-1	-72*	4%
CC(=O)c1ccc(OC(=O)N(C)c2ccccc2)cc1	5%	-1%	-1	-4	1%
O=C(O)c1cccc2c1NC(c1cccc([N+](=O)[O-])c1)C1CC(Sc3ccccc3[N+](=O)[O-])C(Cl)C21 (centres undefined)	-4%	0%	-46*	-27	2%
Cc1ccc(CCN2CC(C(=O)N3CCC4(CC3)OCCO4)CC2=O)cc1 (centres undefined)	1%	0%	-64*	2	2%
CC(C)(C)c1cc(C=C(C#N)C#N)cc(C(C)(C)C)c1O	1%	0%	-3	-81*	-3%
CC(CCc1ccccc1)NC(C)C(O)c1ccc(O)cc1 (centres undefined)	-1%	4%	-2	-11	1%
O=C1CN=C(c2ccccc2)c2cc([N+](=O)[O-])ccc2N1	3%	-1%	-3	-4	-3%
CC(C)[C@H]1CC2C3CC=C4C[C@@H](O)CC[C@]4(C)C3CC[C@]2(C)[C@H]1O (some centres undefined)	14%	-1%	-3	-14	0%
COC(=O)C1=C(c2ccc(OCc3ccccc3)cc2)C[C@@H]2CC[C@H]1N2C(=O)NCc1ccc(OC)c(OC)c1	-5%	18µM*	-3	46	1%
O=C(O)C(O)(c1ccccc1)C1CCCC1 (centres undefined)	-3%	0%	-1	-9	-6%
Clc1ccc(OCC#CCN2CCCC2)cc1	.	-1%	-34*	-6	-1%
Cc1ccc(-c2cc(-c3ccc(C)cc3)[n+](-c3ccccc3)c(-c3ccc(C)cc3)c2)cc1	-2%	-1%	-1	?	-7%
CCOC(=O)C1(c2ccccc2)CCN(Cc2cccc(C(=O)O)c2)CC1	-13%	0%	2	16	3%
CN1CC[C@@]23CCCC[C@@H]2[C@@H]1Cc1ccc(O)cc13	-6%	0%	0	-4	-4%[15.4 µM]
COc1ccc2[nH]c(C)c(CCN3CCC(=O)C(C)C3C)c2c1 (centres undefined)	3%	0%	-4	-14	?
Cc1cccc(-n2c(O)c(/C=C3/C(c4ccccc4)=Nc4ccccc43)c(=O)[nH]c2=O)c1	1%	0%	-44*	11	-1%
O=C(CF)NC(NC(=S)Nc1cccc([N+](=O)[O-])c1)C(Cl)(Cl)Cl (centres undefined)	-2%	-1%	-2	-1	4%
CCC(=NC(C)c1ccccc1)c1c(O)[nH]c(=O)[nH]c1=O (centres undefined)	6%	1%	-9	10	1%
Cc1ccc(-c2cc(-c3ccccc3)cc(-c3ccccc3)[n+]2-c2ccccc2)cc1	0%	0%	-2	-94*	0%
c1ccc(-c2cc(-c3ccccc3)[n+](-c3ccccc3)c(-c3ccccc3)c2)cc1	1%	-1%	2	-78*	0%
Brc1ccc(CN2CCNCC2)s1	1%	0%	-2	0	-1%
C[C@]12CC[C@H]3[C@@H](CC[C@]4(O)C[C@@H](O)CC[C@]34C=O)[C@@]1(O)CC[C@@H]2C1=CC(=O)OC1	-1%	0%	0	-72*	1%
SMILES	TCR activator	B2AR arrestin	CCT modulator	TSHR antag	Mm-Cpn inhibitor
CCOC(=O)C1CCN(/C=C2/C(=O)NC(=S)N(c3cccc(OC)c3)C2=O)CC1	-11%	0%	-42*	1	0%
O=C(Nc1ccc(Oc2ccc(Cl)cc2)c(Cl)c1)c1cc(I)cc(I)c1O	-1%	-1%	-3	-94*	?
C[C@H]1O[C@@H](O[C@H]2[C@@H](O)C[C@H](O[C@H]3[C@@H](O)C[C@H](O[C@H]4CC[C@@]5(C)[C@H](CC[C@@H]6[C@@H]5CC[C@]5(C)[C@@H](C7=CC(=O)OC7)CC[C@]65O)C4)O[C@@H]3C)O[C@@H]2C)C[C@H](O)[C@@H]1O	-10%	0%	-1	?	0%
O=C1CN=C(c2ccccc2)c2ccccc2N1	-4%	0%	-53*	-6	-1%
COc1cc(C(C)=O)ccc1OC(=O)N(C)c1ccccc1	.	4%	0	-122*	-1%
COc1ccc(CCNCc2ccccc2F)cc1OC	-1%[46.1 µM]	0%	-2	3	1%
Cc1c(C(c2ccc(O)cc2)c2c(O)c3ccccc3oc2=O)c(=O)n(-c2ccccc2)n1C (centres undefined)	1%[46.1 µM]	0%	-4	10	-1%
Cc1cc(OCC(=O)N2C[C@H]3C[C@@H](C2)c2cccc(=O)n2C3)c2c(C)c(C)c(=O)oc2c1	3%	0%	-59*	-6	-5%
N#CC(C#N)=Cc1ccc(N2CCCC2)cc1	-1%	0%	-46*	6	-5%
COC(=O)C1=C(c2ccc(-c3ccccc3)c(F)c2)C[C@@H]2CC[C@H]1N2C(=O)NCc1ccco1	-2%	?	0	-83*	-2%
C=C1[C@@H](OC(C)=O)[C@]23C[C@@H]1[C@@H](OC(C)=O)CC2[C@]12C4C[C@H]3[C@H]1N(CC)C[C@]4(C)CC[C@@H]2O (some centres undefined)	-7%	.	-68*	.	.
COC(=O)C1=C(c2ccc(-c3ccccc3)c(F)c2)C[C@@H]2CC[C@H]1N2C(=O)NC(C)C	-4%	0%	1	-93*	-2%
Cc1nc2ccccc2c(=O)n1-c1ccc(Br)cn1	-6%	-1%	-1	1	0%
CN1CC[C@]2(c3cccc(O)c3)Cc3nc4ccccc4cc3C[C@H]2C1	.	11µM*	.	7	4%
CN1CCN(CC#CCOc2ccc(Cl)cc2)CC1	-4%	0%	-6	30	0%
Cc1cc2c(C(C)C)c(O)c(O)c(C=O)c2c(O)c1-c1c(C)cc2c(C(C)C)c(O)c(O)c(C=O)c2c1O	.	0%	.	-80*!	2%
CCOC(=O)C1CCN(/C=C2\C(=O)NC(=S)N(CC)C2=O)CC1	-4%	0%	-1	6	-6%
CC12CCC3C(CCC4(O)CC(O)CCC34C=O)C1(O)CCC2C1=CC(=O)OC1 (centres undefined)	1%	.	-3	.	.
COP(=O)(C#Cc1ccccc1)C(O)c1ccc(Br)cc1 (centres undefined)	0%	-2%	-105*	-2	-1%
